From PubChem BioAssay (NCATS)
Active and inactive are the calls of the source. The call rests on the fitted dose curve; in most records, active means well fitted curve in the direction sought with a large enough effect; inconclusive means small, poorly fitted or top-dose-only effect, or another doubt; inactive means no such curve, though single readings can be large or run the other way.

Target: alpha-glucosidase (Oryza sativa, rice) (UniProt Q653V4)
Assay: Counterscreen for Glucocerebrosidase Inhibitors: qHTS Assay for Rice alpha-Glucosidase at pH 5.0 (AID 997);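 on activity change, negative = inhibition: 0% = full activity with enzyme and -100% = basal without enzyme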
Conditions: rice alpha-glucosidase enzyme activity; series mostly up to 76.9 µM; activity change, negative = inhibition: at the top concentration
Source text: NIH Chemical Genomics Center [NCGC]
NIH Molecular Libraries Screening Centers Network [MLSCN]
PI Name: Zheng, Wei [NIH]
Alpha-glucosidase is responsible for hydrolysis of terminal, non-reducing 1,4-linked alpha-D-glucose residues with release of alpha-D-glucose. It is a lysosomal hydrolase that is required for the degradation of a small percentage (1-3%) of cellular glycogen in human. Deficiency of this enzyme results in glycogen-storage disease type II (GSDII), also referred to as Pompe disease, an autosomal recessive disorder. Structurally normal glycogen is accumulated in lysosomes and cytoplasm in affected patients, primarily in muscle tissues. Excessive glycogen storage within lysosomes may interrupt normal functioning of other organelles and leads to cellular injury. In turn, this leads to enlargement and dysfunction of the entire organ involved (eg, cardiomyopathy and muscle weakness).
It has reported that the improper folding and trafficking of alpha-glucosidase resulted from the genetic mutations may account for a significant number of Prope patients. […] We optimized this alpha-glucosidase assay in 1536-well plate format for identifying the novel small molecule inhibitors with the structures other than the sugar analogs in order to develop the new pharmacological chaperones.
NCGC Assay Protocol Summary:
This is a fluorogenic enzyme assay with 4-methylumbelliferyl-alpha-D-pyranoside as the substrate and rice alpha-glucosidase as the enzyme preparation. Upon the hydrolysis of this fluorogenic substrate, the resulting product, 1. 4-methyllumbelliferone, can be excited at 365 nm and emits at 440 nm which can be detected by a standard fluorescence plate reader. Data were normalized to the controls for basal activity (without enzyme) and 100% activity (with enzyme). In the AC50 values were determined from concentration-response data modeled with the standard Hill equation.
Assay buffer: 50 mM citric acid, 0.005% Tween-20, pH 5.0. (pH 5.0 is an optimal condition for this enzyme assay)
1536-well assay protocol for the human alpha-glucosidase:
(1) Add 2 ul/well of enzyme (4 nM final)
(2) Add 23 nL compounds in DMSO solution. The final titration was 0.7 nM to 77 uM.
(3) Add 1 ul of substrate (400 uM final)
(4) Incubate at room temperature for 20 min.
(5) Add 2 ul stop solution (1M NaOH and 1M Glycine mixture, pH 10)
(6) Detect the assay plate in a ViewLux plate reader (PerkinElmer) with Ex=365 nm and Em=440nm.
Keywords: Alpha-glucosidase, Prope Disease, pharmacological chaperone, chaperone therapy, high throughput screening, alpha-glucosidase inhibitor, MLSMR, MLSCN, NIH Roadmap, qHTS and NCGC
Potency means the concentration at half of the fitted maximal effect.

Row | Compound | activity change, negative = inhibition | Potency
1 | C=CCN1CCc2c(cc(O)c(O)c2Cl)[C@H](c2ccccc2)C1 | -2.06% (inactive) | –
2 | Nc1nc(Nc2ccccc2)nc2c1ncn2[C@@H]1O[C@@H](CO)[C@H](O)[C@@H]1O | -1.26% (inactive) | –
3 | Nc1ccc(CCNc2ncnc3c2ncn3[C@@H]2O[C@@H](CO)[C@H](O)[C@@H]2O)cc1 | 8.52% (inactive) | –
4 | CCCC[C@]1(C2CCCC2)Cc2cc(OCC(=O)O)c(Cl)c(Cl)c2C1=O | -0.323% (inactive) | –
5 | NC(=O)C1=CN([C@@H]2O[C@@H](COP(=O)(O)OP(=O)(O)OC[C@@H]3O[C@H](n4cnc5c(N)ncnc54)[C@@H](OP(=O)(O)O)[C@@H]3O)[C@H](O)[C@@H]2O)C=CC1 | 3.37% (inactive) | –
6 | CNc1ncnc2c1ncn2[C@@H]1O[C@@H](CO)[C@H](O)[C@@H]1O | -0.893% (inactive) | –
7 | NC[C@H](O)C1CCCCCCC1 | 1% (inactive) | –
8 | Nc1ncnc2c1ncn2[C@@H]1O[C@@H](C(=O)NC2CC2)[C@H](O)[C@@H]1O | -3.36% (inactive) | –
9 | O=C(O)/C=C\c1cnc[nH]1 | -1.23% (inactive) | –
10 | O=C(O)CCC(=O)N1CCC[C@H]1C(=O)O | -2.1% (inactive) | –
11 | C[C@@]12C=CC(=O)C=C1CC[C@@H]1C2=CC[C@]2(C)[C@@H]1CC[C@H]2C(=O)CN1CCN(c2cc(N3CCCC3)nc(N3CCCC3)n2)CC1 | -4.79% (inactive) | –
12 | NC(=S)NCCC[C@@H](N)C(=O)O | -0.301% (inactive) | –
13 | C[C@@H]1C[C@@H]2[C@H]3CCC4=CC(=O)C=C[C@]4(C)[C@]3(Cl)[C@@H](O)C[C@@]2(C)[C@@]1(O)C(=O)CO | 0.781% (inactive) | –
14 | CSc1nc(N)c2ncn([C@@H]3O[C@@H](COP(=O)(O)OP(=O)(O)O)[C@@H](O)[C@H]3O)c2n1 | -1.56% (inactive) | –
15 | COc1cc2nc(N3CCN(C(=O)OCc4ccccc4)[C@H](C(=O)NC(C)(C)C)C3)nc(N)c2cc1OC | 11.5% (inactive) | –
16 | OC[C@@H]1NC[C@@H](O)[C@@H](O)[C@H]1O | – | 79.4 nM (active)
17 | O=C1OC(=O)[C@@H]2[C@@H]1[C@@H]1CC[C@H]2O1 | -3.75% (inactive) | –
18 | CSC(N)=NCCC[C@@H](N)C(=O)O | 0.476% (inactive) | –
19 | C[C@@H](COc1ccc(/C=C\c2ccccc2)cc1)[N+](C)(C)C | -1.53% (inactive) | –
20 | O=C(O)CCCC[C@H]1CCSS1 | 0.1% (inactive) | –

Row | Compound | activity change, negative = inhibition | Potency
21 | C[C@@]12C(=O)OC(=O)[C@@]1(C)[C@H]1CC[C@@H]2O1 | -1.52% (inactive) | –
22 | CC(C)C[C@H]1C(=O)N2CCC[C@@H]2[C@]2(O)O[C@](NC(=O)[C@H]3C=C4c5cccc6[nH]c(Br)c(c56)C[C@H]4N(C)C3)(C(C)C)C(=O)N12 | -5.75% (inactive) | –
23 | Cc1cccc(C)c1OC[C@@H](N)C(C)C | -2.39% (inactive) | –
24 | [N-]=[N+]=Nc1ccc(C(=O)CSC[C@@H](NC(=O)CC[C@@H](N)C(=O)O)C(=O)NCC(=O)O)cc1 | -2.71% (inactive) | –
25 | CN1CCc2cc(Cl)c(O)cc2[C@H](c2ccccc2)C1 | -2.15% (inactive) | –
26 | C[C@@H](C(=O)O)c1ccc(C[C@@H]2CCCC2=O)cc1 | 0.273% (inactive) | –
27 | OC[C@@H]1O[C@@H](n2cnc3c(N[C@@H]4C[C@@H]5CC[C@H]4C5)ncnc32)[C@@H](O)[C@H]1O | -2.71% (inactive) | –
28 | Nc1nc(Cl)nc2c1ncn2[C@@H]1O[C@@H](CO)[C@@H](O)[C@H]1O | -0.996% (inactive) | –
29 | C[C@H](O)[C@H](O)[C@@H]1CNc2nc(N)[nH]c(=O)c2N1 | 45.6% (inactive) | –
30 | CN(C)C(=O)/N=N\C(=O)N(C)C | -0.653% (inactive) | –
31 | NC(=O)c1ncn([C@@H]2O[C@@H](CO)[C@@H](O)[C@H]2O)c1O | -3.16% (inactive) | –
32 | Cc1ccccc1/C=C\C1=NCCN1 | 3.05% (inactive) | –
33 | CCCCCCCCCC[Si](C)(C)CCC(=O)N[C@@H](Cc1ccc(C)cc1)c1ccccc1 | 0.76% (inactive) | –
34 | N[C@@H]1C=CC=C(C(=O)O)C1 | -1.23% (inactive) | –
35 | OC[C@@H]1O[C@H](O)[C@@H](Cl)[C@H](O)[C@@H]1O | -8.36% (inactive) | –
36 | C[C@@H]1O[C@@H](n2cc(F)c(=O)[nH]c2=O)[C@H](O)[C@@H]1O | 0.308% (inactive) | –
37 | Cc1ccccc1N1CCN(S(=O)(=O)C[C@@]23CC[C@H](C[C@H]2NC(=O)[C@@H](N)CCS(C)(=O)=O)C3(C)C)CC1 | -0.635% (inactive) | –
38 | Nc1c2c(nc3ccccc13)CCC[C@H]2O | -0.98% (inactive) | –
39 | CNC(=O)[C@@H]1O[C@@H](n2cnc3c(NCc4ccc(N)cc4)ncnc32)[C@@H](O)[C@H]1O | -1.76% (inactive) | –
40 | C[C@H](Oc1ccc(Oc2cnc3ccc(Cl)cc3n2)cc1)C(=O)O | -2.57% (inactive) | –
